Assay results: the supplement of paper PMC10338343

System: MILI (PIWIL2) piRISC loaded with L1MC piRNA (26 nt)
Assay: pre-steady-state target cleavage rate (min^-1); guide: L1MC piRNA 5'p-UAACUAAAUACUAUGCAAGCUGUAGG; MIWI and MILI are mouse PIWI proteins and EfPiwi is from a freshwater sponge; tags in brackets are library labels; higher = faster piRNA-guided slicing of the target
Conditions: auxiliary factor: none (no GTSF1)
In short: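 Three pooled Cleave-'n-Seq trials supplied the data, with k3 capped at 0.0001 min^-1. In each, […] transcribed, DNA-blocked target RNA library and 1 nM active affinity-purified piRISC with one synthetic guide reacted in HEPES–potassium acetate buffer at 33 °C for 0–8 or 0–960 min, with or without 500 nM GTSF1 partner protein. Uncleaved targets were sequenced and normalised to depth and to weakly complementary targets. A burst-and-steady-state fit provided the pre-steady-state cleavage rate.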
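Further: 1 nM active piRISC with 0.1 nM target library at 33 °C single turnover.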

pre-steady-state target cleavage rate, < 0.0001:
UCCUGGAUGUCGAUGAUAGUAUUUAGUUA
UCCUGGAUGUCGAACGUUAGGUAUUUAGUUA
UCCUGGAUGUCGAACGUUAGUAAUUAGUUA
UCCUGGAUGAGCUUGCAUAGAUAUUACAAA
